Assay results from paper PMC12136788.
Whole data set: some 24,000 sequences, median “enrichment r” near 0.99, cut for the highest 2% near 3.7. Not all results are given here.

T1: UNK ZnF1-3 (human, UniProt Q9C0B0 31-174)
T1 sequence: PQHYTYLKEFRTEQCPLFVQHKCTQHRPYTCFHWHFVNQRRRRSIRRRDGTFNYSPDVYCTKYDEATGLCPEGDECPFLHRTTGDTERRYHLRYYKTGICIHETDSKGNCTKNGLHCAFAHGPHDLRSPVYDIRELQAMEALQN

B1: 24016654_24036560_782_3pUTR_ENSMUSG00000024277_ENSMUST00000025127|mouse|control|control (ssRNA)
RNA: GGGAGUUCUACAGUCCGACGAUCCGUUUCUAAAUCUUUGUCAGAUCUGGAUGCAGAGCCACUGGAUGAAGCCCUUUUGGCAGACGAGGGGCGAGAAGGUGUGGAUCCUGGCUUAGAUGCAGGACUUGACUUAGCCGCGCCUGCCAACAGAGGAUUGAGCAUCA
B2: chr11:77340908:77340909:-_ENSG00000074201_ENST00000525064|hu_mus|FALSE|FALSE (ssRNA)
RNA: GGGAGUUCUACAGUCCGACGAUCGUUUGGAUCCCUGGACACCGCAUGUAAACUAAUGGUGGGGUAUUCCAGUGAGAAUCCUAAUCCCGAACCAUCUAACCAGGACAGGCGGCUCUCCGCGAUGUAAAGCGUGCCGGUGCCGAGCAACAGAGGAUUGAGCAUCA
B3: chr11:115359427:115359428:-_ENSMUSG00000020737_ENSMUST00000021083|mus_hu|motif|central (ssRNA)
RNA: GGGAGUUCUACAGUCCGACGAUCUGCAGUUCACAAGCAUGGAGGAAACAGACAGAACGACAGCGUUCAGGACAGUCAGAGCGGACCCAAGACGAGGCUGGACUUGCCGCCAGGGGGAUUUCUUCUGGAUGGCACUGGGGCCGGCAACAGAGGAUUGAGCAUCA
B4: chr11:63961690:63961691:+_ENSG00000168439_ENST00000305218|hu_mus|FALSE|FALSE (ssRNA)
RNA: GGGAGUUCUACAGUCCGACGAUCUUCAUGUUUUAAACCUUCUUCAUAGGUUCGUUUGGCUUCCUCAAACCGGUUUAGGAAUUCAAGGGCUGCUGCUUUUCUUGAAUAACCCUUGCCCCAGUCAGGCUUCAGGUCAACAGUCUUCAACAGAGGAUUGAGCAUCA
B5: chr13:42873775:42873776:+_ENSG00000023516_ENST00000025301|hu_hu|FALSE|FALSE (ssRNA)
RNA: GGGAGUUCUACAGUCCGACGAUCAGAAGACGAAAAAAAUGUUUUCUGUAAAUCACUAUCUUUAUCUGAAGCAUUAGAUGACCUAUAGAAACUCCUUUGGGUCCAAGGCUCUGAAAUUGAUGUUGUGACUGAAGUUUUCACAGACAACAGAGGAUUGAGCAUCA
B6: chr9:100389865:100389866:-_ENSG00000136925_ENST00000341170|hu_mus|FALSE|FALSE (ssRNA)
RNA: GGGAGUUCUACAGUCCGACGAUCUAUCAGUGGGACAGGUUCCUUGCAGACAAGUAUCUUCCGCAAACCCUAGGCCUUUCCUGGGUCUCCCUUCACCAACUUGGCGCUGCUCCCCGCCCUCGAGCCCACGCCCCCCGGCGCGCGCAACAGAGGAUUGAGCAUCA
B7: chr9:74904954:74904955:+_ENSMUSG00000007656_ENSMUST00000169492|mus_mus|FALSE|FALSE (ssRNA)
RNA: GGGAGUUCUACAGUCCGACGAUCUCAAAAGGAAGAUACAGAAGAAAUCAAUACAACAGAGGUCCUGUUAAAUAAGAGUAACAUACAAAGCUGUAAUCAUGAGAAAGUAAAGAAAGCCAGAGCAUUAAAGCUGUAAAACUUGCUCAACAGAGGAUUGAGCAUCA
B8: chr14:73742652:73742653:-_ENSG00000133961_ENST00000557597|hu_hu|FALSE|FALSE (ssRNA)
RNA: GGGAGUUCUACAGUCCGACGAUCCCCCUUUACCUUUGGCAAGAUUACUUACAACUCAUACAACUUCUUAAUAUCUGAGAACUAUUUAAAAUAUUCUAAAUGCAUAAAAAUAAAGAUUUUGGCUUUUGAUAUAUAUAAUAUUUACAACAGAGGAUUGAGCAUCA
B9: chr11:18422405:18422406:+_ENSG00000134333_ENST00000379412|hu_hu|motif|central (ssRNA)
RNA: GGGAGUUCUACAGUCCGACGAUCCAGCUUGGAGUUUGCAGUUACAUUAUAGUCUUUGCCAGAGACAAUCUUUGGUGUUCGGAGGAAAAGGCUGCCAUGUUGGAGAUCCAUCAUCUCUCCCUUCAAUUUGUCUUCGAUGACAUCCAACAGAGGAUUGAGCAUCA
B10: chr14:89338683:89338684:+_ENSG00000165533_ENST00000346301|hu_hu|hu_hu_hu_mus_False|58_108 (ssRNA)
RNA: GGGAGUUCUACAGUCCGACGAUCGUGGUUGUUGUUGACCAGGGCCAGCCUGAAGCAUUGGUGGGCCAAGUUUGUAUCUCCUAUUCCCACAGCUAUGUGCCCCAGGUUGUACCAGACAUCAGCUGCCUCUUCUUCAUUUUCAGCCAACAGAGGAUUGAGCAUCA
B11: chr2:198351390:198351391:-_ENSG00000144381_ENST00000345042|hu_hu|hu_hu_hu_mus_False|78_78 (ssRNA)
RNA: GGGAGUUCUACAGUCCGACGAUCUCAUUCCCACCCUCCACAGAAAGGCUGCUUCUGUUCUCAUCUGUGGUGACACAGCGCUACAGUCCUGAUGCUCACAGAACAGUAGAGAUGCCUCAGUGAUUUAAGUUGAAAGCAGGACACCAACAGAGGAUUGAGCAUCA
B12: chr4:34758383:34758384:-_ENSMUSG00000039967_ENSMUST00000047950|mus_mus|FALSE|FALSE (ssRNA)
RNA: GGGAGUUCUACAGUCCGACGAUCUUCAUCAUCUGAACCAUCGUUGUCAUUAAACACUAUGAAAUCUGUUGAAUAAAGACUAUUCUUUUUUAUGGGUCGCUGUUCCUGUUUAGCCACAGUAUUAAUAUUAGUCUUUUGAUUUUCCAACAGAGGAUUGAGCAUCA
B13: chr17:13115065:13115066:+_ENSMUSG00000068039_ENSMUST00000151287|mus_mus|FALSE|FALSE (ssRNA)
RNA: GGGAGUUCUACAGUCCGACGAUCGAUACUUGCUCCAGAAGCUUUUGCAACAUGCUUCAGGUCUCGUUUUAAAACUCUCCUAACAGCCAUGGCACCAGCUUCCACAAAAUACUUGAGAUACAUAUCAUCAAUGCCACCAGUGGUCAACAGAGGAUUGAGCAUCA
B14: chr15:31385891:31385892:-_ENSMUSG00000039100_ENSMUST00000090227|mus_mus|motif|central (ssRNA)
RNA: GGGAGUUCUACAGUCCGACGAUCAUUCACUCCUAAACAGACACCCCUAGGCCUUAGUCACUCAUUUCCAUCUAAGGUUCGGUAGGAUUGUCAUGAUUACAAAAUGAGGCACUCAGACAGAUAGACAGGAAUGGAGACAUACAUCAACAGAGGAUUGAGCAUCA
B15: chr4:17845017:17845018:+_ENSG00000109805_ENST00000514176|hu_mus|hu_hu_hu_mus_False|1_58 (ssRNA)
RNA: GGGAGUUCUACAGUCCGACGAUCGCUCUCUUAACUUGUAUCUUCAUUAAGGAACUCUGCAAGGUUAAGUUUACUUUUUCUAGUGCUAGCUGUUUUGGCUCGUCUGGGUAAUCUCAUCUUCAUUUCUGAUGGUGGUUUGGAACUCAACAGAGGAUUGAGCAUCA
B16: chr6:146524949:146524950:-_ENSMUSG00000040250_ENSMUST00000032427|mus_hu|FALSE|FALSE (ssRNA)
RNA: GGGAGUUCUACAGUCCGACGAUCCUGCCUGCAAGAUUCUGCCAUAUAAGGGCAGUGAUCCACAACAAACACUGUUUUAUGAGAUUCAGAAAAAAUCUUCAUUUUGUUUUAACUUUCGUGCCUGGUCCUGCAGUGAAAACGAACCAACAGAGGAUUGAGCAUCA
B17: chr17:73774127:73774128:-_ENSG00000132475_ENST00000254810|hu_mus|motif|central (ssRNA)
RNA: GGGAGUUCUACAGUCCGACGAUCUGACAAGACUCCCCACCACUUGUGAAUGUAAAACAUUUAAUUUAAAAAUGUUGAACACGGCAAUAUAUAAAAUAGCUAUUAUAAAUGCACAUAGUGUAUUCUAUAGCUGCCAGGUUUACUCAACAGAGGAUUGAGCAUCA
B18: chr9:95013113:95013114:-_ENSG00000196305_ENST00000443024|hu_hu|hu_hu_hu_mus_False|68_108 (ssRNA)
RNA: GGGAGUUCUACAGUCCGACGAUCCUCAGUGAGAAAAGGCGUGUAAGGGGCCAUCAGUCUGCACAGAGAAAGCAGAACACUGAACAGUGUCUCCAGAGCCAUGACACAGUCUUCCACCCCACUCUCACCCUUUAACCUCCUCCUCAACAGAGGAUUGAGCAUCA
B19: chr8:41367971:41367972:+_ENSG00000147533_ENST00000520817|hu_hu|motif|central (ssRNA)
RNA: GGGAGUUCUACAGUCCGACGAUCAAUAUACAGUAUUAUUCCUAUCAAAUUUUUUUCUCAUAAGUUAUAUUUAUAACAAAACGGUAAUUAAAAUAUUUUUUAUACCUGCUUAUUCCAUAUCCAGGGACACAGCGGGAACAUUUACAACAGAGGAUUGAGCAUCA
B20: chr4:4237396:4237397:-_ENSG00000132406_ENST00000382753|hu_hu|motif|central (ssRNA)
RNA: GGGAGUUCUACAGUCCGACGAUCUAAAACUUCACAUUAGGAAAUGCUAAAAACCCAGUAAUGUACAUAAUGAUAAAAUCGGAAGUGAUGAGAAAACAUAAAAUAUUUUCAUUUGGUCCUGUCACCUAACAAAACUAUCAUAAACAACAGAGGAUUGAGCAUCA
B21: chr18:77696836:77696837:-_ENSMUSG00000025427_ENSMUST00000026494|mus_hu|FALSE|FALSE (ssRNA)
RNA: GGGAGUUCUACAGUCCGACGAUCCCUCAGAGGAUACCGGCUGGGUGGGCUGAGGUUGUGGGAGGAGCGAGGGAGGAGGAAAGGCAGGUUCAUGAUGGAGAGGCAGGGUUGUGGUGGGGGCGGGGGGGUGCCAAGUGUAGCAAGCAACAGAGGAUUGAGCAUCA
B22: chr8:35901500:35901501:-_ENSMUSG00000031529_ENSMUST00000033929|mus_mus|FALSE|FALSE (ssRNA)
RNA: GGGAGUUCUACAGUCCGACGAUCUAUAUAACAUGAUCUGUCUUUGUGUGUGGGACAGCCUGUUCCUCCUCCAAUUCCAUAAACAUACUGAUUGCUUUUUGAGGAGUUUUCAGCAAAGUAAAUUCCAGCUCCAAACAUCCCUCCCAACAGAGGAUUGAGCAUCA

Target: T1, UNK ZnF1-3
Assay: nsRBNS (natural sequence RNA bind-n-seq); RBNS binding buffer (assumed for nsRBNS): 25 mM Tris pH 7.5, 150 mM KCl, 3 mM MgCl2, 0.01% Triton X-100, 500 ug/ml BSA, 20 U/ml SUPERase-In, 4 C; UNK is unkempt and MSI1 is Musashi-1; names of the RNAs are library labels; protein concentration not given here; high values mean tight binding

Question: How did the binding signal turn out when B1 was run?
Answer: The binding signal was 0.536 enrichment R.

Question: How did the binding signal turn out when B2 was run?
Answer: The binding signal was 0.705 enrichment R.

Question: Which binding signal does the source give for B3 here?
Answer: The binding signal was 1.45 enrichment R.

Question: With B4 as the binder, how does the binding signal read?
Answer: The binding signal was 0.607 enrichment R.

Question: With B5 as the binder, how does the binding signal read?
Answer: The binding signal was 0.809 enrichment R.

Question: Which binding signal does the source give for B6 here?
Answer: The binding signal was 1.19 enrichment R.

Question: Which binding signal does the source give for B7 here?
Answer: Its binding signal is 2.34 enrichment R.

Question: Which binding signal does the source give for B8 here?
Answer: The binding signal was 1.07 enrichment R.

Question: How did the binding signal turn out when B9 was run?
Answer: Its binding signal is 0.638 enrichment R.

Question: With B10 as the binder, how does the binding signal read?
Answer: The binding signal was 0.492 enrichment R.

Question: Which binding signal does the source give for B11 here?
Answer: The binding signal was 1.4 enrichment R.

Question: Which binding signal does the source give for B12 here?
Answer: The binding signal was 0.418 enrichment R.

Question: Which binding signal does the source give for B13 here?
Answer: The binding signal was 0.985 enrichment R.

Question: How did the binding signal turn out when B14 was run?
Answer: The binding signal was 1.25 enrichment R.

Question: For B15, which binding signal is on record?
Answer: Its binding signal is 0.331 enrichment R.

Question: For B16, which binding signal is on record?
Answer: The binding signal was 1.02 enrichment R.

Question: Which binding signal does the source give for B17 here?
Answer: Its binding signal is 1.13 enrichment R.

Question: How did the binding signal turn out when B18 was run?
Answer: Its binding signal is 1.61 enrichment R.

Question: How did the binding signal turn out when B19 was run?
Answer: Its binding signal is 1.27 enrichment R.

Question: With B20 as the binder, how does the binding signal read?
Answer: Its binding signal is 1.05 enrichment R.

Question: B21 was tested. Which binding signal did it give?
Answer: Its binding signal is 3.07 enrichment R.

Question: How did the binding signal turn out when B22 was run?
Answer: Its binding signal is 1.03 enrichment R.
